# Screening data (PubChem)
# A selection: hits, their analogues and other compounds. The true share with any hit is near 3.8%.
# Mdm2-MdmX inh – human Mdm2/MdmX binding inhibition | O15151+Q00987 | AID 485346 | 330,000 tested, 3% active | inhibition, % at 8 µM | SaOS-2 split-luciferase Mdm2/MdmX complementation, luminescence;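 active means inhibition of at least 50% at 8 µM in the primary screen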
# Target sequence (O15151 whole entry, looked up): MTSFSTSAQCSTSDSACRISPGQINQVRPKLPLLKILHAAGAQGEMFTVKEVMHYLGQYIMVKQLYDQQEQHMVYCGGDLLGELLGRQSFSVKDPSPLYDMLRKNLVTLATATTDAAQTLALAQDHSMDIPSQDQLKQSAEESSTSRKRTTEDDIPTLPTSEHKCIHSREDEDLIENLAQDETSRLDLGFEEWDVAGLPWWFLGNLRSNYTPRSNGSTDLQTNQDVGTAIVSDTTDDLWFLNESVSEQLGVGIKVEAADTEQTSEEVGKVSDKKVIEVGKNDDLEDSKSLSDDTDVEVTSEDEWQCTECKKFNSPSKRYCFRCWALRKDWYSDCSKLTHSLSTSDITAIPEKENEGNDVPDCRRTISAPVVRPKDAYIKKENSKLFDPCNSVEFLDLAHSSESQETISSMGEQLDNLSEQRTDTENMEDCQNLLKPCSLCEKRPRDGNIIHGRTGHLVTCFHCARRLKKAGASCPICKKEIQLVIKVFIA
# Target sequence (Q00987 whole entry, looked up): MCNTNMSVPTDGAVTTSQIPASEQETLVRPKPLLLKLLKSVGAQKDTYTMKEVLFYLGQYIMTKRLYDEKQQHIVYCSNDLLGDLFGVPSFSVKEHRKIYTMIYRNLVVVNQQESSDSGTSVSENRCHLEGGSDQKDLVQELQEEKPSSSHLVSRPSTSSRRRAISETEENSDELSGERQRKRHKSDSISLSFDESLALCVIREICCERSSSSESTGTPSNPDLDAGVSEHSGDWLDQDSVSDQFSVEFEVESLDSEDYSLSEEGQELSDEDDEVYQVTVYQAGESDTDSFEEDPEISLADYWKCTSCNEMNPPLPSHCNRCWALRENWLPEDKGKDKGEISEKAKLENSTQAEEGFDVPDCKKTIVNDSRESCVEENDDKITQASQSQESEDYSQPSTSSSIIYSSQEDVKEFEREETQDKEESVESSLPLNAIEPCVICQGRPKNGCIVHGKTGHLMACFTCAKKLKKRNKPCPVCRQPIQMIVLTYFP
# Bfl-1 A1 inh – inhibitors of the anti-apoptotic protein A1, read as caspase activation | MEF A1-2A-BIM cells, Caspase-Glo 3/7 luminescence, 3 h; percent of clofoctol response, vehicle zero | 330,000 tested, 0.066% active | AID 2462 | caspase activation, % (no concentration beside the values);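 active means over half of replicate activation scores above 10%, or exactly half above 10 with the replicate mean above 10; inconclusive means replicate mean below 10 yet half the replicates above 10; inactive means over half of replicates below 10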
# Beta cell apopt – blocks beta cell apoptosis; INS-1E cytokine-induced death, ATP luminescence, 48 h; percent of positive-control rescue, neutral wells zero; protection from apoptosis, % (concentration not given with the values); 300,000 tested, 0.8% active; AID 435005;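 active means Every replicate reaches about 75%, or at least half do and their mean reaches it too, limit read from the data; inconclusive means At least half of replicates reach the limit but their mean does not; inactive means Under half of replicates reach the limit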;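 further: higher means more ATP so stronger rescue from cytokine killing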
# 697 NFkB inh – lowers PMA/ionomycin-induced NF-kB signal in 697 B cells. 330,000 tested, 0.33% active. inhibition, % at 4 µM. 697 B-cell NF-kB luciferase reporter, 16 h; in the data active means inhibition above about 35%
# Jurkat NFkB inh – inhibitors of the PMA/ionomycin-induced NF-kB reporter in Jurkat cells; PMA/ionomycin-induced NF-kB luciferase reporter, luminescence; 330,000 tested, 0.53% active; inhibition, % at 4 µM; in the data active means inhibition above about 50%
# NTR1 ag – agonists of human neurotensin receptor NTR1; activation, % at 20 µM; P30989; AID 493036; 330,000 tested, 0.17% active; NTR1-U2OS beta-arrestin-GFP spot imaging, agonist mode;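 active means activation at or above 40% of the spot to cytoplasm intensity ratio, with at least 20 cells analyzed; inconclusive means wells under 20 cells, flagged as cytotoxic or low count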
# Mdm2-MdmX conf – confirmation of human Mdm2/MdmX interaction inhibitors; shares compounds with Mdm2-MdmX inh; Mdm2-MdmX binding, luminescent assay; inhibition, % at 8 µM; 10,000 tested, 55% active; AID 489028; in the data active means inhibition above about 40%
# Full FLuc ctr – full-length luciferase inhibition in Mdm2/MdmX counter-screen. 6,200 tested, 77% active. shares compounds with Mdm2-MdmX inh. AID 504607. SaOS-2 full-length luciferase counterscreen, luminescence. inhibition, % at 8 µM;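 active means mean inhibition at 8 µM reaching about 37%, which flags the compound as non-specific, limit read from the data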;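 further: p53-null SaOS-2 cells with luciferase driven by a doxycycline-inducible promoter; compound on cells about two nights before reading with doxycycline added after day one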
# Numbers stand for hits; – = inactive; ? = inconclusive; · = no result given.
SMILES,Mdm2-MdmX inh,Bfl-1 A1 inh,Beta cell apopt,697 NFkB inh,Jurkat NFkB inh,NTR1 ag,Mdm2-MdmX conf,Full FLuc ctr
COc1cccc(-c2nn(-c3ccc(C)cc3)cc2C(=O)N2CCc3cc(OC)c(OC)cc3C2)c1,58.0,–,–,–,–,–,67.2,85.6
O=C(Nc1cccc(NC(=O)c2ccc(Br)o2)n1)c1ccc(Br)o1,–,–,–,–,–,–,·,·
O=C(Nc1cccnc1)c1cc2cc(Br)ccc2o1,–,–,–,–,–,–,·,·
Cc1ccc(N2CC(C(=O)NCCN3CCOCC3)CC2=O)cc1C (centres undefined),–,–,–,–,–,–,·,·
O=C(NCc1ccccc1)C1=C[C@H](c2csc3ccccc23)C[C@H](OCc2ccc(CO)cc2)O1,54,?,–,–,–,–,–,59
COc1ccc(N2CCN(C(=O)CSc3nnnn3C3CC3)CC2)cc1,–,–,–,–,–,–,·,·
COc1cccc(NC(=O)CN(C)C(=O)c2cc(-c3cccc(Br)c3)nc3ccccc23)c1,69.8,–,–,–,–,–,–,·
Cc1ccc(Cl)cc1N1CCN(Cc2nc3c(c(=O)[nH]c(=O)n3C)n2Cc2ccccc2F)CC1,51,–,–,–,–,–,–,77
Cc1ccc2oc(=O)c3cc(C(=O)NCCN4CCN(C)CC4)sc3c2c1,–,–,–,–,–,–,·,·
Cc1c(Cl)cccc1NC(=O)c1ccccc1-c1ccccc1C(=O)O,–,–,–,–,–,–,·,·
CC(=O)C(C)n1c(CN(C)Cc2ccccc2)nc2c1c(=O)n(C)c(=O)n2C (centres undefined),–,–,–,–,–,–,·,·
CCc1c(C)nc(N2CCN(c3ccc(Cl)cc3)CC2)[nH]c1=O,–,–,–,–,–,–,·,·
COc1ccc(S(=O)(=O)N(C)C[C@H]2Oc3c(NC(=O)CCC(F)(F)F)cccc3C(=O)N([C@H](C)CO)C[C@@H]2C)cc1,–,–,–,–,–,–,·,·
CCN(CC)CCNC(=O)c1ccc(NC(=O)c2cc(-c3ccco3)nc3ccccc23)cc1,54.6,–,–,–,–,–,–,·
CCCCn1c(CN2CCN(c3cccc(Cl)c3)CC2)nc2c1c(=O)[nH]c(=O)n2C,53,–,–,–,–,–,62,57
NC(=O)[C@@H]1CC2(CC(c3cccc(NC(=O)CC(c4ccccc4)c4ccccc4)c3)=NO2)CN1C(=O)COc1ccc(Cl)cc1 (some centres undefined),73,–,–,–,–,–,42,80
O=C(Nc1nnc(-c2ccccc2SCc2ccccc2)s1)Nc1ccccc1F,75.8,–,–,–,–,–,–,·
Cc1ccc2c(c1)C(=O)C(=O)N2Cc1ccc(Br)cc1,66,5.9,–,–,–,–,63,74
COc1cc(-c2cc(-c3ccccc3)nc(SCC(=O)Nc3nccs3)c2C#N)cc(OC)c1OC,51.4,–,–,–,–,–,–,·
N#CC1=C(SCC(N)=O)NC2=C(C(=O)c3ccccc32)C1c1ccc(Cl)cc1 (centres undefined),50.0,–,–,–,–,–,–,·
COc1ccc(C(=O)Oc2ccc(F)cc2C(=O)/C=C/c2ccc(OC)c(OC)c2)cc1,–,–,–,–,–,–,·,·
COc1ccc(S(=O)(=O)N(CC(C)C)CC(C)C)c2cccnc12,–,·,·,–,–,–,·,·
CC(C)(CNC(=O)c1ccccc1F)CNC(=O)c1ccccc1F,–,–,·,–,–,–,·,·
CCc1cccc2c(C(=O)CN3C(=O)N(C)C4(CCCCC4)C3=O)c[nH]c12,52.5,–,–,–,–,–,–,·
Cc1sc2nc(SCC(=O)NCc3ccco3)n(CCc3ccccc3)c(=O)c2c1C,62.9,–,–,–,–,–,–,·
SMILES,Mdm2-MdmX inh,Bfl-1 A1 inh,Beta cell apopt,697 NFkB inh,Jurkat NFkB inh,NTR1 ag,Mdm2-MdmX conf,Full FLuc ctr
CCOC(=O)N1CCN(C(=O)c2ccc3c(c2)N=C(CC)c2cc(C)ccc2S3)CC1,–,–,–,–,–,–,·,·
Cc1ccccc1CN1C(=O)/C(=C\c2ccc(C(=O)NCCN3CCOCC3)cc2)Sc2ccccc21,–,–,–,–,–,–,·,·
O=C(NCC(c1cccs1)N1CCOCC1)c1ccc(OCc2ccccc2)cc1 (centres undefined),–,–,–,–,–,–,·,·
O=S(=O)(O)c1cc(O)c2c(O)c(N=Nc3cc(Cl)ccc3O)c(S(=O)(=O)O)cc2c1,–,–,–,–,–,–,·,·
O=C(NCCN1CCOCC1)c1cccc(NS(=O)(=O)c2ccc(Br)cc2)c1,–,–,–,–,–,–,·,·
CN1CCN(CC(=O)N2N=C(c3cccs3)CC2c2ccco2)CC1 (centres undefined),–,–,–,–,–,–,·,·
NNC(=O)c1[nH]c2ccc(Cl)cc2c1-c1ccccc1,53.1,–,·,–,–,–,–,·
Cc1ccc(C(=O)c2oc3ccccc3c2NC(=O)c2cc(-c3cc(C)ccc3O)n[nH]2)cc1,77.6,–,–,–,–,–,–,72.3
CCn1c2ccccc2c2cc([N+](=O)[O-])ccc21,–,–,–,–,–,–,·,·
COc1ccc(CC(=O)NC(C)c2ccc(S(N)(=O)=O)cc2)cc1S(=O)(=O)N1CCOCC1 (centres undefined),–,–,–,–,–,–,·,·
COc1ccc(/C=c2\s/c(=C(/C#N)C(=O)NCc3ccco3)n(-c3ccccc3)c2=O)cc1,68,–,–,–,–,–,–,·
Nc1nonc1-n1nnc(C(=O)N/N=C/c2ccc(O)cc2)c1COc1ccc(F)cc1,–,–,–,–,–,–,·,·
O=C(NCc1nc(-c2ccc(C(F)(F)F)cc2)no1)Nc1cc(Cl)cc(Cl)c1,93.4,–,110.4,–,–,–,81.0,44.5
COC(=O)c1cc(Cl)c(NC(=O)C(C)C)cc1OC,–,–,–,–,–,–,·,·
O=C(c1ccccc1)c1cnc(Nc2ccc(Cl)c(Cl)c2)s1,71,–,–,–,–,–,–,·
CS(=O)(=O)c1nc(-c2ccccc2)cc(-c2ccccc2)c1C#N,100,–,–,–,–,–,–,·
CCCS(=O)(=O)c1c(S(=O)(=O)CCC)c2c(C)cccn2c1C(=O)N/N=C/c1cc(O)cc(O)c1,58.2,–,–,–,–,–,57.0,37.0
COc1cccc(CN(C)C(=O)c2cc(-c3cccs3)nc3ccccc23)c1,58,–,–,–,–,–,43,61
CN(C)C(=O)CCc1ccc2c3c([nH]c2c1)[C@]1(C)[C@@H](C(=O)N2CCOCC2)C[C@H](CC(=O)NCC24CC5CC(CC(C5)C2)C4)C(=O)N1CC3,–,·,·,–,·,–,·,·
Cc1cc(C(=O)CN2C(=O)C(=O)N(Cc3ccccc3)C2=O)c(C)n1Cc1ccccc1,–,–,–,–,–,–,·,·
CCOc1ccc(-c2nnc(N3CCOCC3)c3ccccc23)cc1,–,–,–,–,–,–,·,·
Cn1c(=O)c2c(SCC(=O)Nc3cccc(F)c3)nc(-c3ccco3)nc2n(C)c1=O,100.4,–,–,–,–,–,–,·
Cc1cc(=O)oc2c1ccc1oc(/C(=N/O)c3ccccc3)c(C)c12,57.9,–,–,–,–,–,–,·
O=C(C1=C[C@H](c2ccc(Br)cc2)C[C@H](OCCCCO)O1)N1CCN(Cc2ccc3c(c2)OCO3)CC1,–,–,–,–,–,–,·,·
Oc1ccc(/C=N/Nc2ccc(Cl)nn2)c(O)c1O,–,–,–,–,–,–,·,·
CCOc1ccc(OCc2ccc(C(=O)NN=Cc3ccc[nH]3)cc2)cc1,83.5,9.7,123.3,–,–,–,73.0,–
